Source: PubChem BioAssay
MITF primary: inhibitors of human MITF. O75030. AlphaScreen MITF homodimerization, bead proximity signal. inhibition, % at 2.6 µM. 650,000 tested, 0.91% active; in the data active means inhibition above about 50%;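 further: 0% = vehicle wells with protein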
GPR151 ag: human GPR151 activation; Q8TDV0; activation, % at 11.2 µM; 650,000 tested, 1% active; PathHunter beta-arrestin GPR151 cells, luminescence; in the data active means activation above about 4.9%;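 further: 0% = median of compound wells and 100% = cells with positive control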
FBW7 activator: human FBW7 E3 ligase activation, primary screen; Q969H0; AlphaScreen FBW7–phospho-cyclin E peptide binding, activator screen; normalized activity (activation), % at 26.1 µM; 650,000 tested, 0.13% active; AID 1259310; in the data active means normalized activity above about 1.9%;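 further: purified mutant Fbw7 with reduced substrate affinity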
Target sequence (Q969H0 whole entry, looked up): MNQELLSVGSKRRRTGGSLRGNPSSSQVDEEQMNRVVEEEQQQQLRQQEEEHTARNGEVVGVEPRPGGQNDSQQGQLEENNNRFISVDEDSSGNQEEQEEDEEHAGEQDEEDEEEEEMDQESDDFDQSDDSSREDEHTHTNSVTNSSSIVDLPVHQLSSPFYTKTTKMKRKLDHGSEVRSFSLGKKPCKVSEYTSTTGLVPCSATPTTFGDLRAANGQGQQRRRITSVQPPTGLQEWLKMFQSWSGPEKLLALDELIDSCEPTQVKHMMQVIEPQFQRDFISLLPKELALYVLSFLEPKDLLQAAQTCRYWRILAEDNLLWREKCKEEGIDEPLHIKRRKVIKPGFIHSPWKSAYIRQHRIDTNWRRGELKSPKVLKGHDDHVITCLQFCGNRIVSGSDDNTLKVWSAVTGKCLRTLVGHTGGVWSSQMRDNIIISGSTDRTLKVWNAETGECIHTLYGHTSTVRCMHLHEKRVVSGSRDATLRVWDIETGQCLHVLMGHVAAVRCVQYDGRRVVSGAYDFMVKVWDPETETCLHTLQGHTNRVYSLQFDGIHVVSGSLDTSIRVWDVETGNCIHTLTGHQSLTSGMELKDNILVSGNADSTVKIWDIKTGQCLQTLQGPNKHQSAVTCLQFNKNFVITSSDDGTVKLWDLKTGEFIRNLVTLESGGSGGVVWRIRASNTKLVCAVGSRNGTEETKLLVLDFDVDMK
TEAD-YAP inh: TEAD-YAP interaction inhibition; HEK-TIYL cells, TEAD-Gal4/YAP UAS-luciferase luminescence; inhibition, % at 9.12 µM; 640,000 tested, 1.4% active; in the data active means inhibition above about 32%;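 further: 0% = median of test compound wells and 100% = reference inhibitor wells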
GPR151 confirm: confirmation of human GPR151 activators. shares compounds with GPR151 ag. GPR151 PathHunter beta-arrestin cells, luminescence, 90 min; % of EA-reagent control over plate median. activation, % at 11.2 µM. 6,700 tested, under 10 active. AID 1508609;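 active means mean percent activation across replicates above the confirmation screen cutoff of 4.91%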
GPR119 counter: activates human GPR119 in a GPR151 counter-screen; activation, % at 11.2 µM; 6,700 tested, 0.3% active; shares compounds with GPR151 ag; GPR119 PathHunter beta-arrestin cells, luminescence, 90 min; 0 = compound-well median, 100 = enzyme-acceptor control;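 active means mean percent activation in the counterscreen above 29.09%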;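 further: counterscreen on off-target GPR119 to flag nonselective hits from the GPR151 activator screen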
* = called active by the depositor; nt = no result shown. Hits are enriched below; roughly 3.5% of the tested compounds scored in any of these assays.

SMILES | MITF primary | GPR151 ag | FBW7 activator | TEAD-YAP inh | GPR151 confirm | GPR119 counter
COc1ccc(S(=O)(=O)Nc2ccc(-c3cn4ccsc4n3)cc2)cc1C | 6 | 13* | 0 | 7 | 1 | 9
O=C(CCS(=O)(=O)c1ccc2c(c1)OCC(=O)N2)Nc1ccc(OC(F)(F)F)cc1 | 10 | 7.1* | 0 | 0 | -1 | -10
CN(CCc1ccccn1)Cc1cccc([N+](=O)[O-])c1 | 47 | -1 | 0 | -1 | nt | nt
COc1ccc(CN2CCCC(N3CCN(c4ccccc4OC)CC3)C2)cc1O (centres undefined) | -2 | 1 | 0 | -1 | nt | nt
CCCCCOC(=O)CSc1nc(N)c2c3c(sc2n1)CCCC3 | 1 | -1 | 0 | -5 | nt | nt
CC(C)CC(=O)Nc1ccnn1C1CCN(C2Cc3ccccc3C2)CC1 | 11 | 4 | 0 | 1 | nt | nt
Cn1c(SCC(=O)c2ccc(F)cc2)nnc1-c1cccc([N+](=O)[O-])c1 | 5 | 5.7* | 0 | 13 | 0 | -9
CCN(CC)C(=O)C1CCCN(c2cc(C(=O)NCc3nc4ccccc4[nH]3)ccn2)C1 (centres undefined) | 2 | 6.6* | 0 | 2 | 0 | -2
CCOC(=O)C1CCN(C(=O)Nc2ccc(Cl)cc2Cl)CC1 | -8 | 5.4* | 0 | -2 | 0 | -2
Cc1ccc(-c2cc3c(=O)n(Cc4ccc(Cl)cc4)ccn3n2)cc1 | -21 | -2 | 0 | 0 | nt | nt
Cc1nc(C)n(-c2ccc(Nc3nccc(-c4ccc5ccccc5c4)n3)cc2)n1 | 17 | 0 | 1 | 27 | nt | nt
CC(C)OC(=O)c1ccc(SCC2CCCO2)c([N+](=O)[O-])c1 (centres undefined) | -2 | 9.0* | 0 | -25 | 0 | -7
O=C(CSc1nnc(-c2ccccc2O)o1)N1CCc2ccccc21 | 6 | 6.3* | 0 | 7 | 0 | 1
Clc1ccccc1N1CCN(Cc2ccco2)CC1 | 2 | 0 | 0 | 0 | nt | nt
O=C(CSc1ncnc2ccccc12)N1CCc2ccccc21 | 10 | 0 | 0 | 4 | nt | nt
CC(=O)Oc1ccc(C(=O)c2ccccc2)c(OC(C)=O)c1 | 11 | 5.6* | 0 | 10 | 0 | -1
O=C1CC2(CCN(C(=O)/C=C\c3ccc([N+](=O)[O-])cc3)CC2)Oc2ccccc21 | 13 | 1 | 0 | 3 | nt | nt
CCCC(=O)Nc1ccc(NC(=O)c2cnccn2)cn1 | -8 | 8.0* | 1 | -9 | -1 | -6
CCOc1cc(/C=N/NC(=O)c2cc(-c3ccc(C)o3)[nH]n2)ccc1O | 15 | 7.0* | 0 | 21 | 0 | -8
CC(=O)NC(CC(C)C)c1nnc2n1CCN(Cc1ccoc1)CC2 (centres undefined) | 1 | 0 | 0 | -10 | nt | nt
COCCn1c(SCc2cccc(Cl)c2)nc2c([nH]c3ccccc32)c1=O | 1 | 11* | 0 | -1 | -1 | -2
COc1ccccc1N1CCN(C(c2ccc(N(C)C)cc2)c2nnnn2C(C)C)CC1 (centres undefined) | 8 | 5.3* | 0 | 0 | 1 | 5
C(=N\n1cnnc1)/c1ccc2c(c1)OCCO2 | 14 | 12* | 0 | -8 | 0 | -6
CC1CN(CCOCCOc2ccc(Cl)c3ccccc23)CC(C)O1 (centres undefined) | 21 | 0 | 0 | 7 | nt | nt
C=CCOc1c(Br)cc(CNCCO)cc1OC | -5 | 6.7* | 0 | 4 | -1 | -3
SMILES | MITF primary | GPR151 ag | FBW7 activator | TEAD-YAP inh | GPR151 confirm | GPR119 counter
Cc1cccc(C)c1NC(=O)CSc1nc2ccccc2o1 | 3 | 7.6* | 0 | 13 | -1 | -6
CC(NC(=O)Nc1ccc(S(N)(=O)=O)cc1)(C(F)(F)F)C(F)(F)F | 22 | 4.9* | 0 | -2 | 0 | -5
Cc1ccc([N+](=O)[O-])c(OCCCN2CCOCC2)c1 | -10 | -1 | 0 | -7 | nt | nt
CCCN(CCC)C(=O)c1c(NC(=O)c2cccnc2)sc2c1CCCCC2 | -4 | 0 | 0 | -5 | nt | nt
O=C(O)C1CSC(c2cccc3ccccc23)N1 (centres undefined) | -5 | -1 | 0 | 6 | nt | nt
CCOc1ccc2c(c1)C(=C1SC(C(=O)OC)=C(C(=O)OC)S1)C(=S)C(C)(C)N2C(=O)CN1C(=O)c2ccccc2C1=O | 3 | -1 | 0 | 10 | nt | nt
CN(c1ccc(F)cc1)S(=O)(=O)c1ccc2[nH]cc(C(=O)NCC3CCCO3)c(=O)c2c1 (centres undefined) | -5 | 5.4* | 0 | -1 | 0 | 0
O=C(Nc1nc(-c2ccncc2)cs1)c1ccccc1I | -1 | 6.3* | 0 | -15 | 1 | 11
NC(=O)C1CCN(Cc2cccc(Cl)c2)CC1 | 40 | 5.1* | 0 | 7 | 1 | 6
COc1ccccc1C(NC(=O)c1nccc2ccccc12)c1nccn1C (centres undefined) | 7 | 6.4* | 0 | -2 | 0 | -1
CCOC(=O)C1CCN(C(=O)C2CC(Cc3ccc(F)cc3)=NO2)CC1 (centres undefined) | -6 | 1 | 0 | -38 | nt | nt
O=C(Nc1c(F)cccc1F)c1ccc(Cl)cc1 | 3 | 7.7* | 0 | -1 | -1 | -1
CCc1ccc(CN2CCN(C(=O)c3ccccc3)CC2)cc1 | 24 | 0 | 0 | -10 | nt | nt
CCCc1ccc(-c2ccc(C(=O)OCC(C)CC)cc2)nc1 (centres undefined) | 7 | 0 | 0 | -7 | nt | nt
CN(Cc1ccco1)C(=O)C(=O)Nc1ccc2nc3n(c(=O)c2c1)CCCCC3 | -3 | -1 | 0 | -7 | nt | nt
O=[N+]([O-])c1cccc(C2CC(c3ccc(Br)cc3)=NN2S(=O)(=O)c2ccccc2)c1 (centres undefined) | 8 | 5.4* | 0 | -4 | 0 | 12
O=C(NC1CCCC1)C(c1ccco1)N(Cc1cccs1)C(=O)c1ccco1 (centres undefined) | 8 | 1 | 0 | -5 | nt | nt
NC(=O)COc1ccc(C=O)cc1Cl | 11 | 0 | 0 | -5 | nt | nt
COc1ccccc1-c1nnc(SCc2nnc(-c3cccc([N+](=O)[O-])c3)o2)n1C | -9 | 6.3* | 0 | 10 | 1 | 7
Cc1ccnc(NC(c2ccc(O)cc2)c2ccc3cccnc3c2O)c1 (centres undefined) | 27 | 0 | -1 | -5 | nt | nt
O=C(NCc1cc(Cl)cc(Cl)c1)c1c(C(F)(F)F)nc2ccccn12 | nt | -1 | nt | nt | nt | nt
O=C(c1oc2ccccc2c1N1CCCCC1)N1CCCCC1 | 0 | 5.0* | 0 | 10 | -1 | 0
CC(C)(C)C1CCc2[nH]c(=S)c(C#N)cc2C1 (centres undefined) | -3 | -1 | 0 | 4 | nt | nt
